Shown are actives, neighbours in structure and some others; about 19% of the full set was active somewhere.
HT1080-NT tox: kills 2HG-producing HT-1080-NT fibrosarcoma cells | 1.6% of 360,000 active | HT-1080-NT fibrosarcoma viability, CellTiter-Glo ATP luminescence, 48 h | AID 686970 | Potency, µM (titrated, usually from 46.1 µM), inactives show at the top dose activity, negative = less viability, usual class: cytotoxic;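 note: NT is the 2HG producing partner of a matched IDH1 knockdown line; potency is the fitted concentration of half-maximal effect; 0% = DMSO-treated cells and -100% = media-only wells without cells; nearly all actives have a fitted effect of over 55% in size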
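Toxicity toward the 2HG-producing NT line was scored as %Activity, normalised to DMSO and no-cell wells, from CellTiter-Glo luminescence after 48 hours' treatment.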
ELG1 DNA repair: ELG1-dependent DNA repair inhibition. HEK293T ELG1-luciferase reporter, luminescence, 16 h; DNA damage induced by 5-fluorouridine. Potency, µM (doses to about 46.1 µM), for the others: at the top dose activity change, negative = inhibition, actives largely listed as inhibitors. 2.3% of 330,000 active. AID 504467; note: potency is the fitted concentration of half-maximal effect; nearly all actives have a fitted effect of over 55% in size
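Overnight (16 hr) co-exposure of 2,000 cells/well to 5-fluorouridine and compound at 37 °C preceded detection. Luciferase was quantified via ONE-Glo luminescence; loss of signal denotes inhibition.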
TDP1 cell noCPT: qHTS for Inhibitors of human tyrosyl-DNA phosphodiesterase 1 (TDP1): qHTS in cells in absence of CPT. DT40 Tdp1-/- hTDP1 cells, no CPT, ATP luminescence, 48 h. Potency, µM (highest dose often 46.2 µM), for inactives: at the highest dose activity change, negative = growth inhibition, most hits filed as inhibitors. 15% of 420,000 active. AID 686978, 2013; note: potency is the fitted concentration of half-maximal effect; nearly all actives have a fitted effect of over 55% in size
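Growth kinetics read by CellTiter-Glo luminescence after ≥48 hr at 37 °C. Cells: DT40 Tdp1-/- stably carrying human TDP1, 400 per well, compound exposure in the absence of CPT (DMSO vehicle).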
TDP1 cell CPT: growth inhibition of DT40 Tdp1-/-;hTDP1 cells with camptothecin (screen for TDP1 inhibitors). chicken DT40 Tdp1-/-;hTDP1 cells + 20 nM CPT, ATP luminescence, 48 h. Potency, µM (highest dose often 46.2 µM), for inactives: at the top dose activity change, negative = growth inhibition, hits mostly inhibitors. 12% of 420,000 active. AID 686979; note: potency is the fitted concentration of half-maximal effect; nearly all actives have a fitted effect of over 55% in size
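Chicken DT40 Tdp1-/- cells stably complemented with human TDP1 were seeded at 400 cells/well in medium containing 20 nM camptothecin, exposed to pin-transferred compounds, and grown at 37 °C for at least 48 hr. Viability was read as ATP luminescence.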
IL1B secr inh: inhibitors of inflammasome signaling (IL-1 beta secretion); activity change, % at 57.5 µM; AID 743279; 4.7% of 360,000 active; THP-1 LPS/ATP IL-1B secretion, AlphaLISA, 16 h; active compounds read low; in the data active = activity change below about -50%; inconclusive = mostly about -30% to -49%
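THP-1 cells pretreated 1 hr with compounds (up to 57.5 uM final), then stimulated with LPS (250 ng/mL final) plus ATP (1.25 mM final); secreted IL-1B measured by AlphaLISA after 16 hr, decreased signal indicating inhibition.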
HT1080 IDH1KD tx: toxicity to HT-1080 IDH1 knockdown cells (counter line) | HT-1080 IDH1 knockdown viability, ATP luminescence, 48 h | Potency, µM (titrated, usually from 46.1 µM), without a hit: at the highest dose activity, negative = toxicity, hits mostly cytotoxic | 2% of 360,000 active | AID 686971;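 note: potency is the fitted concentration of half-maximal effect; 0% = DMSO wells and -100% = cell-free medium wells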
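IDH1KD HT-1080 cells, 750/well, RPMI + 5% FBS; compound pinned after 2 h settling; 48 h, 37 °C; CellTiter-Glo luminescence; % activity normalised to DMSO and no-cell wells; curves fitted, classed by r2 and efficacy.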
The depositor's hits bear a star; i = inactive; ? = inconclusive; . = no result given; [ ] = remark or other dose. Unless noted, calls come from the whole dose curve; as a rule, active = well fitted curve in the direction sought with a large enough effect; inconclusive = small, poorly fitted or top-dose-only effect, or another doubt; inactive = no such curve, though single readings can be large; an effect the other way counts as inactive or inconclusive. Unless noted, % is set by controls: 0 for no effect and ±100 for the full control effect.

SMILES	HT1080-NT tox	ELG1 DNA repair	TDP1 cell noCPT	TDP1 cell CPT	IL1B secr inh	HT1080 IDH1KD tx
CCCOc1ccc(CSC(=N)N)cc1C(=O)OC	-10.1%	-2.1%	?	?	-57.4*	-9.7%
C=CCOc1ccc(/C=N/NC(=O)c2c(C)nc3ccc(Cl)cn23)cc1	11.5%	-0.5%	?	24.0%	33.7	3.0%
CC1(C)OC2COC(c3[nH]nc4c(=O)[nH]c(=O)[nH]c34)C2O1 (stereo unspecified)	5.1%	.	-7.8%	9.8%	-11.4	10.4%
CCCCC1CCC(CCCC(C)CCC(=O)O)CC1 (stereo unspecified)	.	.	-2.9%	0.2%	.	.
CCc1cccc(C)c1NC(=O)CC1Oc2ccc(C)cc2NC1=O (stereo unspecified)	10.0%	?	4.0%	-3.7%	28.5	5.0%
COc1ccc2[nH]c3c(c2c1)CCNC3c1ccc([N+](=O)[O-])o1 (stereo unspecified)	-1.3%	?	6.51µM*	9.2µM*	-15.4	-2.4%
Cc1c(C(=O)c2ccccc2)c2ccccn2c1CCc1ccccn1	-13.5%	?	-21.3%	?	-74.5*	-0.7%
CCCCOc1ccc(CN(CCO)CCO)cc1[N+](=O)[O-]	2.4%	?	-2.2%	18.4µM*	-12.7	-6.3%
CN(C)c1ccccc1-c1cc(NC=O)c2ncc(-c3cccc(C(F)(F)F)c3)n2c1	?	.	23.1µM*	?	-73.7*	29.1µM*
COCCn1c(=O)c(C)nc2cnc(Nc3ccccc3)nc21	.	.	-0.1%	5.8%	.	.
CC(C)CN1CC[C@@]2(CCCN(C(=O)c3cc(C(F)(F)F)cc(C(F)(F)F)c3)C2)C1	.	.	?	-0.2%	.	.
COc1ccc(NC(=O)C2Cc3c(-c4ccc(NC(C)=O)cc4)ccnc3O2)cn1 (stereo unspecified)	?	.	11.6µM*	8.2µM*	-22.2	?
O=C(CC1NCCNC1=O)Nc1cccc(F)c1 (stereo unspecified)	.	.	-7.9%	-1.6%	.	.
CN(N=O)c1ccc(/C=C/c2ccnc3ccccc23)cc1	.	.	5.62µM*	7.94µM*	.	.
Cc1cccc(OCC(=O)N(Cc2ccc(N(C)C)cc2)Cc2ccco2)c1C	.	.	7.31µM*	?	.	.
CCC(C(=O)Nc1cccnc1)c1ccccc1 (stereo unspecified)	0.7%	-5.3%	-10.1%	-5.0%	9.2	7.5%
Cc1cccc(C(=O)Nc2cccc3c2CCCC3)c1	0.4%	-1.7%	9.2µM*	18.4µM*	-4.7	-0.7%
CCNC(=S)Nc1ccc(Cc2nc3ccccc3[nH]2)cc1	-0.1%	-7.2%	1.6%	4.4%	37.5	1.6%
CC(C)NCc1nnc(-c2ccccc2Cl)o1	-4.2%	0.0%	-9.1%	1.1%	-27.5	-2.0%
Fc1ccc(C(c2nnc(-c3ccccc3)o2)N2CCN(c3ccccc3)CC2)c(Cl)c1 (stereo unspecified)	.	.	20.6µM*	?	.	.
Cc1cc(OCC(=O)NNC(=O)c2cnccn2)cc(C)c1Cl	?	-11.9%	5.8µM*	10.3µM*	46.0	?
CCN(C(=O)c1cn(C)c(=O)c2cc(OC)c(OC)cc12)c1ccccc1C	1.0%	-25.3%	-11.0%	8.3%	27.4	4.0%
COc1ccc(-n2nc3c(N4CCC(C(=O)N5CCCCCC5)CC4)nnc(C)c3c2C)cc1	-17.5%	0.8%	?	?	-14.8	?
COc1ccc(CNC(=O)c2cccnc2)cc1	-11.4%	10.7%	17.1%	-17.1%	3.3	-5.8%
CC(C)(C)n1nc2c(c1NC(=O)c1ccc(F)c(F)c1)CS(=O)(=O)C2	-6.3%	4.2%	16.4µM*	0.8%	i	0.6%
COc1ccc(CCNC(=O)c2ccc(CNS(=O)(=O)c3cc(C)ccc3C)cc2)cc1OC	-26.1%	20.6µM*	?	?	-2.7	?
CCOC(=O)C1=C(C)n2c(s/c(=C3\C(=O)Nc4ccccc43)c2=O)=NC1c1ccc(OC)cc1 (stereo unspecified)	12.0%	-1.5%	20.6µM*	?	30.4	14.1%

High-throughput results deposited in PubChem BioAssay by National Center for Advancing Translational Sciences (NCATS).
